This is an account of results in ChEMBL document CHEMBL1961873, “Compounds: GSK PKIS; Assays: Nanosyn kinase panel” (2012).

The first assay deals with Serine/threonine-protein kinase MARK1 (Homo sapiens) (UniProt Q9P0L2). The following applies: at 1 µM.
Serine/threonine-protein kinase MARK1 (Homo sapiens), sequence (Q9P0L2 whole entry, looked up): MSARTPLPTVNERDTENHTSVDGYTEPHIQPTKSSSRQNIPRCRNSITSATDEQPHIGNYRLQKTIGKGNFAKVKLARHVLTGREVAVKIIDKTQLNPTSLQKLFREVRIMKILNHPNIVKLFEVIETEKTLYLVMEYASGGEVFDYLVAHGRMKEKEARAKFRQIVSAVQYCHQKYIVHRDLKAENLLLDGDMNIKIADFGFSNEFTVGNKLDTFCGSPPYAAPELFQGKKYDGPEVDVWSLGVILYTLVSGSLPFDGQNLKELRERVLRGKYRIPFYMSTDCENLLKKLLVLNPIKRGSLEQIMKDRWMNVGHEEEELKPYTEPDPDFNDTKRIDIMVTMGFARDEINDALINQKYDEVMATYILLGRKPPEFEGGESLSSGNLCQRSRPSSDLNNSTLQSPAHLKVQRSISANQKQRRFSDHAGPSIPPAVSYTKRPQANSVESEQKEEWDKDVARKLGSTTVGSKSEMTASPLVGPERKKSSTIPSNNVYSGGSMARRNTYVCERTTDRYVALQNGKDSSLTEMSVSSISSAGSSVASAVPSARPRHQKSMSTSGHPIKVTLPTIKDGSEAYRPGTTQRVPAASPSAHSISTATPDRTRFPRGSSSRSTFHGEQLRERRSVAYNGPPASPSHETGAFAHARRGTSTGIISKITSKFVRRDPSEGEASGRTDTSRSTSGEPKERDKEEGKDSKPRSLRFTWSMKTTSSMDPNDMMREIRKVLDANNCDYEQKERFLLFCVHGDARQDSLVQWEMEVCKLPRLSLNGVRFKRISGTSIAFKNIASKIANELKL
Consider `CCn1c(-c2nonc2N)nc2c(C#CCN)ncc(OCCCN)c21`, for which the inhibition is 11%.

Consider `NS(=O)(=O)c1ccc(N/C=C2\C(=O)Nc3ccc4ncsc4c32)cc1`, for which the inhibition turned out to be 53.8%.

For the compound `COc1cc(C=NNc2ncnc3c2cnn3Cc2ccccc2)ccc1O`, the inhibition was determined as 1.36%.

For `Fc1ccc(-c2ncn(C3CCNCC3)c2-c2ccnc(Oc3ccccc3)n2)cc1`, the inhibition stood at 0.99%.

Regarding `COc1cc2c(cc1Nc1nc(Nc3ccsc3C(N)=O)c3cc[nH]c3n1)N(C(=O)CN(C)C)CCC2`, the inhibition was found to be 5.99%.

Consider `COc1cccc(-n2ncc3c(N/N=C/c4ccncc4)ncnc32)c1`, for which the inhibition stood at 9.17%.

Consider `CCn1c(-c2nonc2N)nc2c(C#CC(C)(C)O)nc(O[C@@H](CN)c3ccccc3)cc21`, for which the inhibition was 93.1%.

On to `NC(=O)c1sc(-n2cnc3cc(C(F)(F)F)ccc32)cc1OCc1ccccc1Br`, for which the inhibition stood at 1.6%.

Regarding `NS(=O)(=O)c1ccc(-c2ccc3c(NC(=O)C4CC4)n[nH]c3c2)cc1`, the inhibition was 2.18%.

Take `Nc1nonc1-c1nc2cnccc2n1C1CCCCC1`: the inhibition was found to be 16.5%.

Take `Cc1cc(-c2ccco2)cc(C)c1/C=C/c1cncc(-c2nn[nH]n2)c1`: the inhibition was 1.26%.

As to `CCn1c(-c2nonc2N)nc2c(C#CC(C)(C)O)ncc(OC[C@@H]3CCCN3)c21`, the inhibition was found to be 61.1%.

For `COc1cccc(COc2cc(-n3cnc4ccccc43)sc2C(N)=O)c1`, the inhibition turned out to be 1.16%.

For `CCn1c(-c2nonc2N)nc2c(C#CC(C)(C)O)ncc(OCC3CCNCC3)c21`, the inhibition worked out at 61.3%.

The target in another assay is MAP/microtubule affinity-regulating kinase 3 (Homo sapiens) (UniProt P27448). Conditions: at 0.1 µM.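 Further: mean percent inhibition of MARK3 kinase activity, measured within the GSK PKIS screening panel.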
MAP/microtubule affinity-regulating kinase 3 (Homo sapiens), sequence (P27448 whole entry, looked up): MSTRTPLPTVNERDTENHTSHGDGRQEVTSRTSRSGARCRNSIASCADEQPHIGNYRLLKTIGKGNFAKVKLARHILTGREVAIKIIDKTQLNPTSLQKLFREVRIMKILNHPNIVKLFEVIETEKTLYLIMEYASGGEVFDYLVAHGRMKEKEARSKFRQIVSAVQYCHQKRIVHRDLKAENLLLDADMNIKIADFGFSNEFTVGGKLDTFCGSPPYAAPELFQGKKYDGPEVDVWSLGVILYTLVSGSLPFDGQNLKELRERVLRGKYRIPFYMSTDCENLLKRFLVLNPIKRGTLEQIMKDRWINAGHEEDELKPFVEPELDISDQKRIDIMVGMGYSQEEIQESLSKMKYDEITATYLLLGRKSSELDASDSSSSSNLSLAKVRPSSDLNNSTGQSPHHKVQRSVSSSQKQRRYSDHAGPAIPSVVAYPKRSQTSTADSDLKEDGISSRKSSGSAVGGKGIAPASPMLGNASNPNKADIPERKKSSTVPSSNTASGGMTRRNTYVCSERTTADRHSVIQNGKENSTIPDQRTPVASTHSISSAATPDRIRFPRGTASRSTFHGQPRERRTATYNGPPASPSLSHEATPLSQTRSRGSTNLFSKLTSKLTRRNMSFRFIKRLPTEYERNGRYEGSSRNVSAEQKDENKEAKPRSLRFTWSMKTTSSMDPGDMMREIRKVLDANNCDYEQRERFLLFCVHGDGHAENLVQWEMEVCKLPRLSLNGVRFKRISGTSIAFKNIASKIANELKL
For the compound `CCn1c(-c2nonc2N)nc2c(C#CCN)ncc(OCCCN)c21`, the inhibition worked out at 6.58%.

Take `NS(=O)(=O)c1ccc(N/C=C2\C(=O)Nc3ccc4ncsc4c32)cc1`: the inhibition stood at 8.01%.

In the case of `COc1cc(C=NNc2ncnc3c2cnn3Cc2ccccc2)ccc1O`, the inhibition was 0.53%.

`Fc1ccc(-c2ncn(C3CCNCC3)c2-c2ccnc(Oc3ccccc3)n2)cc1`: the inhibition stood at 0.57%.

On to `COc1cc2c(cc1Nc1nc(Nc3ccsc3C(N)=O)c3cc[nH]c3n1)N(C(=O)CN(C)C)CCC2`, for which the inhibition stood at 2.11%.

As for `COc1cccc(-n2ncc3c(N/N=C/c4ccncc4)ncnc32)c1`, the inhibition came out at 5.75%.

Consider `CCn1c(-c2nonc2N)nc2c(C#CC(C)(C)O)nc(O[C@@H](CN)c3ccccc3)cc21`, for which the inhibition was 83.3%.

Regarding `NC(=O)c1sc(-n2cnc3cc(C(F)(F)F)ccc32)cc1OCc1ccccc1Br`, the inhibition stood at 1.11%.

For `NS(=O)(=O)c1ccc(-c2ccc3c(NC(=O)C4CC4)n[nH]c3c2)cc1`, the inhibition came to 2.65%.

Turning to `Nc1nonc1-c1nc2cnccc2n1C1CCCCC1`, the inhibition came out at 4.04%.

Regarding `Cc1cc(-c2ccco2)cc(C)c1/C=C/c1cncc(-c2nn[nH]n2)c1`, the inhibition is -0.4%.

Regarding `CCn1c(-c2nonc2N)nc2c(C#CC(C)(C)O)ncc(OC[C@@H]3CCCN3)c21`, the inhibition was 14.9%.

`COc1cccc(COc2cc(-n3cnc4ccccc43)sc2C(N)=O)c1`: the inhibition turned out to be 2.28%.

With `CCn1c(-c2nonc2N)nc2c(C#CC(C)(C)O)ncc(OCC3CCNCC3)c21`, the inhibition amounted to 13%.
